# Reference: the supplement of paper PMC11006884
# The full data set covers some 6,500 targets. This sample favours those with a hit. About 2% of all pairs of compound and target were hits. Unmarked numbers belong to inactive results.
# Compound: COC(=O)C#Cc1ccccc1 [methyl 3-phenylpropiolate]
# Assay: log2 ratio of iodoacetamide-alkyne labeling of the cysteine site, DMSO over compound (competition); higher = stronger covalent engagement of the cysteine by the compound, active = 1 or more
# Conditions: 500 µM; treatment time 1 h; system: HEK293T cell lysate
# Outline: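 For each cysteine, the log2 competition ratio is mean control-channel reporter intensity over mean compound-channel reporter intensity. HEK293T lysate (2 mg/mL) was exposed to vehicle or electrophile (500 µM, 1 h, ambient temperature), labelled with iodoacetamide alkyne (1 h), clicked to sCIP-TMT reagents, digested overnight with trypsin at 37 °C, streptavidin-enriched and analysed by Orbitrap Eclipse LC-MS/MS with FAIMS and FragPipe. Cysteines quantified in only one of three replicates, each with duplicate channels, were excluded.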
# Chain of UniProt P31153 (P31153 whole entry, looked up): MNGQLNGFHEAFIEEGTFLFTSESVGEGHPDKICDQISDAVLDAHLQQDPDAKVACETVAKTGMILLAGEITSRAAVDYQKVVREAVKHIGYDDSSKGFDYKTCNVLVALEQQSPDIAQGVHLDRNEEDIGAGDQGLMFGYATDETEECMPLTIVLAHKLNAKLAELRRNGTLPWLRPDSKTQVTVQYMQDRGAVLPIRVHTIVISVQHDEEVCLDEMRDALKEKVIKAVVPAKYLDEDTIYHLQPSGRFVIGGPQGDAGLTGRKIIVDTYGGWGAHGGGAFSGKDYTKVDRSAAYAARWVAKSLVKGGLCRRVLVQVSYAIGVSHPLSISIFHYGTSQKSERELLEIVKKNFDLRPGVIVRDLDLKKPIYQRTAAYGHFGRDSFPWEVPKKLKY
# Chain of UniProt P15924 (P15924 whole entry, looked up): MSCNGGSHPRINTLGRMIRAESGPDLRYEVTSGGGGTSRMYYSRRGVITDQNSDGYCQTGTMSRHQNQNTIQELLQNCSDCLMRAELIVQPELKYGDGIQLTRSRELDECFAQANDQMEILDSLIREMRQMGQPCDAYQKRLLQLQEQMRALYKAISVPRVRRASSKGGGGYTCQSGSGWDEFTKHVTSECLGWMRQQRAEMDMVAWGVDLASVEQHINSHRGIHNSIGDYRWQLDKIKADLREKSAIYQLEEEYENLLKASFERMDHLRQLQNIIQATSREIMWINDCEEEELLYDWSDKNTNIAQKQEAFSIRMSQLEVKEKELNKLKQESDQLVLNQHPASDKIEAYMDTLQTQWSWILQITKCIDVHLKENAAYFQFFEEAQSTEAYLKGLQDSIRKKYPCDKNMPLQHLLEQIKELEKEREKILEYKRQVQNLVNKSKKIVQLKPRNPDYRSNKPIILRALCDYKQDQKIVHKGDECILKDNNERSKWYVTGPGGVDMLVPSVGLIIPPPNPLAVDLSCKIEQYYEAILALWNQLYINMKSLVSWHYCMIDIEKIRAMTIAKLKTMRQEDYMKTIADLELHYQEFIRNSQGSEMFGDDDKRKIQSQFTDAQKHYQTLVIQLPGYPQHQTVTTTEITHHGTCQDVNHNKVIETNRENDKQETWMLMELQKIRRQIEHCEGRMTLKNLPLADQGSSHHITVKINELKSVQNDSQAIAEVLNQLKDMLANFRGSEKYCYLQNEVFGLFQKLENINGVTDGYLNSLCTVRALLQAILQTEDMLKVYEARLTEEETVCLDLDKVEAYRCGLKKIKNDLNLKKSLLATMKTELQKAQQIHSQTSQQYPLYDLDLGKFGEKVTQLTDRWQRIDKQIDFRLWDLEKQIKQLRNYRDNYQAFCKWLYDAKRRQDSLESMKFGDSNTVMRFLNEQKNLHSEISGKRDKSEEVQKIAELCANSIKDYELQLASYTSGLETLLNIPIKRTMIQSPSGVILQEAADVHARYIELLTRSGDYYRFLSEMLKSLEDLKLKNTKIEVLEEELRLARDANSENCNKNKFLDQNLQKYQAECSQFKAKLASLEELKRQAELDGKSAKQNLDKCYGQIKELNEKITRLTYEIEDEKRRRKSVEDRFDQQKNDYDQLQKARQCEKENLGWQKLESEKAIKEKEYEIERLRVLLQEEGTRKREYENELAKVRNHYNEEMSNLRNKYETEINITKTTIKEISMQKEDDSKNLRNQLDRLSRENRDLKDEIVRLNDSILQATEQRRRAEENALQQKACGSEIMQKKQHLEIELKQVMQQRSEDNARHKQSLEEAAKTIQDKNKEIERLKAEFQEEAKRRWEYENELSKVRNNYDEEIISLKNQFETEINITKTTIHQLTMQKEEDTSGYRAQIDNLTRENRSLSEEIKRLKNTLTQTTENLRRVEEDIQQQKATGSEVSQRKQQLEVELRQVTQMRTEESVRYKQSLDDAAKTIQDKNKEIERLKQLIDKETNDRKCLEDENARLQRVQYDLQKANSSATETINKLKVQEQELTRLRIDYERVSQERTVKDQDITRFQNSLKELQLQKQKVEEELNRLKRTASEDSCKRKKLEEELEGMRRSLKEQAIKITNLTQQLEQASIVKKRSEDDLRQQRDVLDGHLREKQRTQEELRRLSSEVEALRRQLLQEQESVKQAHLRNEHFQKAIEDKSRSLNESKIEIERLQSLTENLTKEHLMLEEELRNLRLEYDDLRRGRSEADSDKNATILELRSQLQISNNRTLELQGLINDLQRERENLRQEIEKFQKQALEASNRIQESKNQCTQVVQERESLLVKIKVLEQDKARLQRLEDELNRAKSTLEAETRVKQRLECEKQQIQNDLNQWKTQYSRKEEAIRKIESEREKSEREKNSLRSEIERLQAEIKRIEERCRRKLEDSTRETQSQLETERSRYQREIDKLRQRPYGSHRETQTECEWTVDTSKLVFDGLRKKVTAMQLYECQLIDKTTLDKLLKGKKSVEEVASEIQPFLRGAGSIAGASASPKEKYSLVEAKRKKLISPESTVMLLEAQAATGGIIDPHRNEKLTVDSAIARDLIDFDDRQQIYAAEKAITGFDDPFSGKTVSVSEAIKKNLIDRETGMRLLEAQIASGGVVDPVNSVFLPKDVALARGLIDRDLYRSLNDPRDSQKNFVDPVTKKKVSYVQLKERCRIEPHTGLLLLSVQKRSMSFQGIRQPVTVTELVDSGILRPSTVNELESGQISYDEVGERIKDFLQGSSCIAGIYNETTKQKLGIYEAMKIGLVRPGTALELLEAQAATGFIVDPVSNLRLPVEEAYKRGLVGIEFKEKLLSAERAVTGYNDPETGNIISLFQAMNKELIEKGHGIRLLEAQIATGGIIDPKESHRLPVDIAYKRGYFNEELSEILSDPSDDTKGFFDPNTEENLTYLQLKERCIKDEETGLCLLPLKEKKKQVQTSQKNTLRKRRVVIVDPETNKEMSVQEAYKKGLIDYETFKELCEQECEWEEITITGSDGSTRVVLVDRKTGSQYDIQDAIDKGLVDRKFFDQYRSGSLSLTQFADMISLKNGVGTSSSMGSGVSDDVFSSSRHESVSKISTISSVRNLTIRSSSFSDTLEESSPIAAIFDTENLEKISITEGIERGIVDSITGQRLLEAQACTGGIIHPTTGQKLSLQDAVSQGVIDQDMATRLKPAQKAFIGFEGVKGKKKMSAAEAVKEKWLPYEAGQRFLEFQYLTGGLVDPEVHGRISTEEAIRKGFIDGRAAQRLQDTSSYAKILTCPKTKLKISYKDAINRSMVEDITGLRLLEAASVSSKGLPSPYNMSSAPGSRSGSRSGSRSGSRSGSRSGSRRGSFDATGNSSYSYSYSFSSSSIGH
# Chain of UniProt P25685 (P25685 whole entry, looked up): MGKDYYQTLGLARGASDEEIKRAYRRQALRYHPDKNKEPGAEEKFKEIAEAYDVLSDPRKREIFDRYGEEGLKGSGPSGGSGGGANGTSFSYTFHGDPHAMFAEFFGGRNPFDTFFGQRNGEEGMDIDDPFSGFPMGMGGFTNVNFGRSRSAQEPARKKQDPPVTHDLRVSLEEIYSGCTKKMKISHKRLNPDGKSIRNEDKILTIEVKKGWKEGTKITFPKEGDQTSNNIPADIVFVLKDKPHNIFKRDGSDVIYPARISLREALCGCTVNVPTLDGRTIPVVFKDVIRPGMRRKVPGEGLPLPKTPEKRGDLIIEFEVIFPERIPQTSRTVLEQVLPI
# Chain of UniProt P02545 (P02545 whole entry, looked up): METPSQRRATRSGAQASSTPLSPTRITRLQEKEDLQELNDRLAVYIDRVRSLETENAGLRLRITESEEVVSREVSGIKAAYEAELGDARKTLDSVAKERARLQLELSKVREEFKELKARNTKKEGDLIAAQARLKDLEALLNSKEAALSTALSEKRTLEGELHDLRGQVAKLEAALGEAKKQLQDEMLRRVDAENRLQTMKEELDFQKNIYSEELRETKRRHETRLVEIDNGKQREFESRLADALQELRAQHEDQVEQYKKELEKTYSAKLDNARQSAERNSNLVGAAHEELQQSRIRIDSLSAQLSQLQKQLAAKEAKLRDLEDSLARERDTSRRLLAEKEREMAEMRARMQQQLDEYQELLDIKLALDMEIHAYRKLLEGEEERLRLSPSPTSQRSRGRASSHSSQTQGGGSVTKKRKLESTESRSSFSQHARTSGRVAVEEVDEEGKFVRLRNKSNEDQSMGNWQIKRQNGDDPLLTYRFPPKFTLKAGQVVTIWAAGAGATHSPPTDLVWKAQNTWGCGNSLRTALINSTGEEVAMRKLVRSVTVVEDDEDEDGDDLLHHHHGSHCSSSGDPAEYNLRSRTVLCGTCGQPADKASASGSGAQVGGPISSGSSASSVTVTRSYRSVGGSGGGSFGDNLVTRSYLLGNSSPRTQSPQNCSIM
# Chain of UniProt O95573 (O95573 whole entry, looked up): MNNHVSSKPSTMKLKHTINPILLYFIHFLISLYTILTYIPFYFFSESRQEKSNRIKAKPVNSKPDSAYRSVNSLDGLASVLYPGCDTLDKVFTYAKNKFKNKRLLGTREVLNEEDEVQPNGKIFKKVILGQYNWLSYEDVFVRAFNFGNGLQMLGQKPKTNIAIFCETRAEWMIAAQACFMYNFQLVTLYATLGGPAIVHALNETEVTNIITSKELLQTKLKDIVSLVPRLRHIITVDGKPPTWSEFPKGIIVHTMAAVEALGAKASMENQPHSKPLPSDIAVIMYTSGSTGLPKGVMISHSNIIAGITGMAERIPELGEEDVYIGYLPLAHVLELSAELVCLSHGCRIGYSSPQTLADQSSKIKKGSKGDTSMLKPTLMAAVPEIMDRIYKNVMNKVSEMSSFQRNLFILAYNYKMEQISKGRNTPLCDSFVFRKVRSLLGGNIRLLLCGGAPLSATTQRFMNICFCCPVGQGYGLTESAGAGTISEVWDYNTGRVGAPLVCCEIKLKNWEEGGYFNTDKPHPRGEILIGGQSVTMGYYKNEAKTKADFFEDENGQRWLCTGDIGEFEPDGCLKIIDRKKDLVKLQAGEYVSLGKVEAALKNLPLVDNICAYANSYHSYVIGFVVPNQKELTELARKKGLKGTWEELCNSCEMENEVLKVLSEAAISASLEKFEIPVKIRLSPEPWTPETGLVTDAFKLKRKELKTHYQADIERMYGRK
row,Target,log2 ratio of iodoacetamide-alkyne labeling
1,ACSL3 C652 (UniProt O95573),-0.112
2,PAICS C81 (UniProt P22234),0.248
3,RPS5 C66 (UniProt P46782),2.5 (active)
4,PLCG1 C976 (UniProt P19174),1.9 (active)
5,UniProt P10155_C71,0.136
6,UniProt P0CG30_C105,-0.204
7,CCT4 C252 (UniProt P50991),-0.0169
8,UniProt P35568_C494,0.123
9,CCT4 C337 (UniProt P50991),0.0635
10,ATP1A1 C428 (UniProt P05023),0.234
11,UniProt P14618_C49,-0.193
12,DNAJB1 C267 (UniProt P25685),0.268
13,HNRNPM C114 (UniProt P52272),-0.0182
14,LMNA C570 (UniProt P02545),0.553
15,PPP2R1A C294 (UniProt P30153),0.323
16,VDAC2 C210 (UniProt P45880),1.39 (active)
17,DSP C174 (UniProt P15924),1.06 (active)
18,MAT2A C104 (UniProt P31153),0.274
19,MCC C714 (UniProt P23508),0.565
20,EEF2 C567 (UniProt P13639),0.0358
21,SEPHS1 C31 (UniProt P49903),0.175
22,FLNA C1018 (UniProt P21333),0.0782
